Results filed as inconclusive are left out. Entries that show only a call come without a potency. A number with no mark means an inactive call. Active and inactive are the calls of the source. The call rests on the fitted dose curve; in most records, active means well fitted inhibition curve with a large enough effect; inconclusive means small, poorly fitted or top-dose-only effect; inactive means no such curve, though single readings can be large or run the other way.
assay: Counterscreen qHTS for small molecule stabilizers of the endoplasmic reticulum resident proteome: GLuc-NoTag assay (AID 1508627); settings: Gaussia luciferase NoTag secretion counterscreen, luminescence, thapsigargin 100 nM for final 4 h; series mostly up to 76.4 µM; activity change, negative = inhibition: at the top concentration
Source text: Assay Provider: Brandon K. Harvey Ph.D.
National Institute on Drug Abuse, National Institutes of Health, Baltimore, MD
Endoplasmic reticulum (ER) dysregulation is associated with human pathologies including neurodegenerative, cardiovascular, muscular, and diabetic conditions. Maintenance of ER calcium is critical for functions of the ER and its depletion can lead to loss of ER resident proteins, in a process termed exodosis. Therapeutic compounds capable of attenuating the redistribution of ER proteins under pathological conditions may slow or stop disease progression. To identify such compounds, we performed a quantitative high-throughput screen (qHTS) using the SERCaMP assay, which monitors secretion of ER resident proteins triggered by calcium depletion.
SERCaMP was initially developed as a reporter of ER calcium homeostasis using a Gaussia luciferase with a modified signal peptide and carboxy-terminus (GLuc-SERCaMP), modifications that confer secretion of the reporter in response to ER calcium depletion (Henderson et al., 2014). The assay was used to screen 9,501 compounds, including a collection of drugs approved by the FDA (US), EMA (EU), NHI (Japan), and HC (Canada) regulatory agencies (Huang et al., 2011). Since the SERCaMP reporter reflects the exodosis phenomenon (Trychta et al., 2018a), compounds identified in the screen have the potential to prevent exodosis by different mechanisms such as stabilizing ER calcium or augmenting ERS retrieval.
1. Henderson, M.J., Wires, E.S., Trychta, K.A., Richie, C.T., and Harvey, B.K. (2014). SERCaMP: a carboxy-terminal protein modification that enables monitoring of ER calcium homeostasis. Mol Biol Cell 25, 2828-2839.
2. Huang, R., Southall, N., Wang, Y., Yasgar, A., Shinn, P., Jadhav, A., Nguyen, D.T., and Austin, C.P. (2011). The NCGC pharmaceutical collection: a comprehensive resource of clinically approved drugs enabling repurposing and chemical genomics. Sci Transl Med 3, 80ps16.
3. Trychta, K.A., Back, S., Henderson, M.J., and Harvey, B.K. (2018a). KDEL Receptors Are Differentially Regulated to Maintain the ER Proteome under Calcium Deficiency. Cell Rep 25, 1829-1840 e1826.
SEQUENCE No. (1, 2, 3, etc.); […] (e.g., Cells, Incubation, Reagent, etc.); VALUE and DESCRIPTION.
1; Reagent; 5 uL; 1000 SH-SY5Y cells per wells
3; Compound; 23 nL; Control inhibitor / compound library
5; Reagent; 100 nM; Thapsigargin
7; Reagent; 1 uL; 0.5x coelenterazine
8; Detection; Luminescence; ViewLux imaging system
NOTES (numbers refer to sequence above)
1; SH-SY5Y human neuroblastoma cells stably expressing the constitutively secreted GLuc (SH-SY5Y-GLuc-NoTag) cells were seeded in 1,536 well white tissue culture treated plates (Corning, Cat# 7464) in DMEM-high glucose-sodium pyruvate (ThermoFisher Scientific, Cat #10569) supplemented with 10% bovine growth serum (Hyclone), 10 U/ml penicillin (Gibco), 10 ug/ml streptomycin (Gibco), and 20 mM HEPES.
2; Assay plates were incubated for 5 hour at 37C in a humidified incubator containing 5% CO2.
4; Cells were then incubated for 19 hours at 37C, 5% CO2.
5; Thapsigargin was added at 100 nM to deplete ER calcium stores.
6; Cells were incubated for 4 hour (37 °C, 5% CO2)
7; Gaussia luciferase in the medium was measured by adding 1 ul of 0.5x coelenterazine (final concentration 0.07x) prepared in Gaussia Luciferase Glow Assay Buffer (Pierce), without addition of the Cell Lysis Buffer Reagent.
8; Luminescence was measured using a ViewLux CCD imaging system (Perkin Elmer) equipped with clear filters. […] The same controls were also used for the calculation of the Z' factor, a measure of assay quality control, as previously described (Zhang et al., 1999). For the initial validation of activity in the SERCaMP assays, hits from the primary screen were assayed again at 11-concentrations (1.3 nM - 76.6 uM). SH-SY5Y-GLuc-SERCaMP cells were assayed for ER Ca2+ depletion as outlined above.
1. Zhang, J.H., Chung, T.D., and Oldenburg, K.R. (1999). […]

| SMILES | Potency | activity change, negative = inhibition [%] |
| --- | --- | --- |
| CCN(CC)CCOC(=O)c1ccc(N)cc1 | inactive |  |
| CN(C)CCC(c1ccccc1)c1ccccn1 (stereo not drawn) |  | 19 |
| CC1=C(/C=C/C(C)=C/C=C/C(C)=C/C(=O)Nc2ccc(O)cc2)C(C)(C)CCC1 | inactive |  |

From PubChem BioAssay (NCATS)
